Data on 40 compounds can be found in PubChem BioAssay AID651789 (National Center for Advancing Translational Sciences (NCATS), 2012).

Records with an inconclusive call do not appear. Entries that show only a call come without a potency. The source made the active and inactive calls. The call rests on the fitted dose curve; in most records, active means well fitted inhibition curve with a large enough effect; inconclusive means small, poorly fitted or top-dose-only effect; inactive means no such curve, though single readings can be large or run the other way.
Potency means the concentration at half of the fitted maximal effect.

The assay is described as follows: Acumen qHTS Assay for Inhibitors of the mTORC1 Signaling Pathway in WT MEF Cells: Hit Validation. Further: nearly all actives have a fitted effect of over 60% in size. The settings on record: Acumen imaging; series mostly up to 37.3 µM. In short, it runs like this:
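Read-out is immunofluorescent phospho-rpS6 (Ser235/236) normalised to PI-stained cell number, reported as % active cells using a 7.5 nM rapamycin threshold. Cells: WT or Tsc2-/-, p53-/- MEFs, compound-exposed 24 h at 37C; PI count also tracks viability.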
(In general: In qHTS, concentration-response curves come from the screen itself.)
For `CCCCS(=O)(=O)c1oc(-c2ccc(F)cc2)nc1S(=O)(=O)c1ccc(C)cc1`, the Potency was 5.21 µM (active). Then `CC(C)S(=O)(=O)c1oc(-c2ccc(F)cc2)nc1S(=O)(=O)c1ccc(F)cc1`, with 0.521 µM (active).

For `Cc1cc(C)c(/C=C2\C(=O)Nc3ccccc32)[nH]1`, the Potency result is “inactive”. On to `O=C(NCCc1nc2ccccc2n1Cc1ccc(Cl)cc1Cl)c1ccco1`, for which the Potency entry was “inactive”. For the compound `CCN(CC)CCn1c(=N)n(CC(O)COc2ccccc2C)c2ccccc21` (stereo not given), the Potency is 11.7 µM (active).

For the compound `CCc1ccc(S(=O)(=O)c2c(C(=O)c3ccc(C)c(C)c3)cnc3ccccc23)cc1`, the Potency entry is “inactive”. As to `COc1ccc(OCc2nc3c4c(-c5ccccc5)c(-c5ccccc5)oc4ncn3n2)cc1`, the Potency result was “inactive”.

Take `COc1cc(Br)ccc1C1C(C(=O)Nc2ccc(C)cc2C)=C(C)Nc2nnnn21` (stereo not given): the Potency entry is “inactive”. Turning to `O=C(NCc1ccccc1)c1ccc2c(c1)N(Cc1ccccc1F)C(=O)c1ccccc1S2=O` (stereo not given), the Potency entry is “inactive”. The result for `CCn1c(CC2C(=O)N(C)c3ccc(Br)cc32)nc2ccccc2c1=O` (stereo not given) reads “inactive”. Then `CCOC(=O)c1ccc(N2C(=O)c3n[nH]c(-c4ccco4)c3C2c2ccc(OCC)cc2)cc1` (stereo not given), with “inactive”; and `O=C(COc1ccc(F)cc1)Nc1ccc(Cl)c(-c2nc3ccccc3[nH]2)c1`, with “inactive”. Then `Cc1cccc(C2C=C(c3ccc(C)c(C)c3)Nc3nnnn32)c1` (stereo not given), with 1.47 µM (active).

For `COc1cc2ncnc(Nc3ccc(F)c(Cl)c3)c2cc1OCCCN1CCOCC1`, the Potency result is “inactive”.

As to `CCCN1C(=O)C(Cc2nc3ccccc3c(=O)n2CC)c2cc(Br)ccc21` (stereo not given), the Potency result was “inactive”.

As for `CC(C)OCCCn1c(=O)c2ccccc2n2c(-c3ccc(F)cc3)nnc12`, the Potency result is “inactive”. For the compound `Cc1ccc(S(=O)(=O)c2nc(-c3ccco3)oc2SC(C)c2ccccc2)cc1` (stereo not given), the Potency entry is “inactive”. Take `CCS(=O)(=O)c1ccccc1C(=O)N(Cc1cccnc1)c1nc2cc(C)c(C)cc2s1`: the Potency entry was “inactive”. On to `Cc1ccc(-c2nnn(CC(=O)N(CC(=O)NCCC(C)C)c3ccc(F)cc3)n2)cc1`, for which the Potency entry is “inactive”.

`Cc1ccc(NC(=O)CCNS(=O)(=O)c2cccc3nonc23)cc1Cl`: the Potency result was “inactive”.

Turning to `NC(=O)c1ccc(-c2nc(-c3ccc4c(c3)OCO4)c(-c3ccccn3)[nH]2)cc1`, the Potency result was “inactive”. Regarding `COc1cc(OC)c(NC(=O)Nc2ccc3c(c2)N(C)C(=O)c2ccccc2S3)cc1Cl`, the Potency is 5.21 µM (active). With `CCCc1oc2ccc(NS(=O)(=O)c3ccc(OC)cc3)cc2c1C(=O)OCC`, the Potency is 0.585 µM (active). The result for `COc1cc(NC(=O)c2cccc3c2C(=O)N(C2CCCCC2)C3)cc(OC)c1OC` reads “inactive”. In the case of `Nc1nc(Nc2ccccc2F)sc1C(=O)c1ccc(Cl)cc1`, the Potency entry is “inactive”. For `Cc1ccc(-c2nnc(Nc3ccc(O)cc3)c3ccccc23)cc1S(=O)(=O)N1CCCCC1`, the Potency result is “inactive”.

As to `Cc1cccc(N(CC(=O)NCCSc2ccc(Cl)cc2)S(=O)(=O)c2ccccc2)c1C`, the Potency entry was “inactive”.

In the case of `CC(C)(C)c1ccc(C(=O)Nc2nnc3n2CCS3)cc1`, the Potency is 8.26 µM (active). Take `Cc1cn([C@H]2C[C@H](N=[N+]=[N-])[C@@H](CO)O2)c(=O)[nH]c1=O`: the Potency result was “inactive”.

On to `Cc1ccccc1Oc1nc2ccccn2c(=O)c1/C=C(\C#N)c1nc2ccccc2[nH]1`, for which the Potency result is “inactive”. With `Cc1c(C2=CCN(S(=O)(=O)c3ccc(Br)cc3)CC2)c2ccccc2n1CC(=O)N1CCCC1`, the Potency entry is “inactive”. As to `COc1cc(-c2ccno2)ccc1S(=O)(=O)N1CCN(c2cc(C)ccc2C)CC1`, the Potency result is “inactive”.

Take `Cc1noc(/C=C/N(C)C)c1S(=O)(=O)N1CCCC(C(=O)Nc2ccc(F)cc2F)C1` (stereo not given): the Potency is 1.85 µM (active). The result for `CCc1nn(CC(=O)NCc2ccccc2)c(=O)c2cccn12` reads “inactive”; that for `CCS(=O)(=O)c1ncc(Cl)c(C(=O)N(Cc2ccccc2)Cc2ccco2)n1`, 3.29 µM (active).

For `Cc1ccc(NC(=O)CSc2ccc(-c3ccccn3)nn2)cc1F`, the Potency result is “inactive”. `CCOC(=O)C1CCN(C(=O)CSc2c3c(nc4ccc(Cl)cc24)CCCC3)CC1`: the Potency result is “inactive”.

On to `Oc1ccc(NCc2ccccc2OCc2ccc(Cl)cc2)cc1`, for which the Potency entry is “inactive”. `CS(=O)(=O)N(CC(=O)NCCc1ccccc1)c1cc(C(F)(F)F)ccc1Cl`: the Potency entry is “inactive”. In the case of `CCCCOC(=O)c1ccc(NC(=O)c2ccc3c(c2)CCN3S(=O)(=O)c2ccccc2)cc1`, the Potency result was “inactive”.
